Results published in PubChem BioAssay (NCI).
The panel holds about 83,000 compounds, 20% with a hit somewhere; the sample as a whole holds those more often.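 Interpretation: 100, growth as untreated; towards 0, rising growth inhibition; 0, no net growth; 0 to -100, cell death. Compounds scoring below 10 were considered active.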 Values without a mark were called inactive. Active and inactive are the calls of the source.

Tests used:
Test in all cases: NCI-60 one-dose screen, 48 h (100 = growth as untreated, 0 = no growth, -100 = all killed)
Conditions in all cases: 10 µM unless noted
NCI-H23 lung = test system: NCI-H23 lung
NCI-H226 lung = test system: NCI-H226 lung
NCI-H322M lung = test system: NCI-H322M lung
HOP-62 NSCLC = test system: HOP-62 NSCLC
NCI-H460 lung = test system: NCI-H460 lung
HOP-92 NSCLC = test system: HOP-92 NSCLC
NCI-H522 lung = test system: NCI-H522 lung
A549/ATCC NSCLC = test system: A549/ATCC NSCLC
786-0 renal = test system: 786-0 renal
COLO 205 colon = test system: COLO 205 colon
DU-145 prostate = test system: DU-145 prostate
K-562 leukemia = test system: K-562 leukemia
MALME-3M melanoma = test system: MALME-3M melanoma
MDA-MB-231 breast = test system: MDA-MB-231 breast
RXF 393 renal = test system: RXF 393 renal
SF-268 CNS = test system: SF-268 CNS
SF-295 CNS = test system: SF-295 CNS
SF-539 CNS = test system: SF-539 CNS
UACC-257 melanoma = test system: UACC-257 melanoma
M14 melanoma = test system: M14 melanoma

Row | Compound | growth (NCI-H23 lung) | growth (NCI-H226 lung) [%] | growth (NCI-H322M lung) [%] | growth (HOP-62 NSCLC) | growth (NCI-H460 lung) | growth (HOP-92 NSCLC) | growth (NCI-H522 lung) | growth (A549/ATCC NSCLC) | growth (786-0 renal) | growth (COLO 205 colon) | growth (DU-145 prostate) | growth (K-562 leukemia) | growth (MALME-3M melanoma) | growth (MDA-MB-231 breast) | growth (RXF 393 renal) | growth (SF-268 CNS) [%] | growth (SF-295 CNS) | growth (SF-539 CNS) | growth (UACC-257 melanoma) | growth (M14 melanoma)
1 | Brc1c2c(c(Br)c3ccccc13)CCCC2 | 97.7% | 85.8 | 99.6 | 84% | 111% | 80.9% | 75.5% | 79.7% | 102% | 102% | 110% | 94.7% | 108% | 91% | 101% | 104 | 101% | 102% | 89.8% | 99.1%
2 | CCCCNC(=O)Oc1ccc(/C(=C(/CC)Cc2ccccc2)c2ccc(OCCN3CCCCCC3)cc2)cc1 | 57.4% | 83.4 | 85.4 | 74.8% | -59.8% (active) | 36% | 30.4% | 39.5% | 36.6% | -75% (active) | 49.9% | -24.8% (active) | -58.3% (active) | 43.3% | 16.7% | 61 | 91.9% | -30.2% (active) | 34.3% | -19.3% (active)
3 | CCCCCCNC(=O)Oc1ccc(/C(=C(/C)Cc2ccc(OC)cc2)c2ccc(OCCCN(C)C)cc2)cc1 | 70.7% | 90.5 | 70.5 | 76% | -52.7% (active) | 25% | 36.4% | 31.9% | 44.5% | -84% (active) | 48.9% | -51.8% (active) | -51.2% (active) | 32.6% | 31.2% | 60.8 | 10.5% | 40.7% | -6.6% (active) | -63.9% (active)
4 | O=C1c2cccc3cccc(c23)C(=O)N1N1C(=O)c2cccc3c(N4CCOCC4)ccc(c23)C1=O | 89.1% | 95.4 | 94.5 | 87.3% | 101% | 85.6% | 102% | 95.5% | 102% | 108% | 110% | 102% | 78.8% | 76.3% | 93.4% | 96.2 | 90.7% | 101% | 96.7% | 90%
5 | C=CCn1c(SCC(=O)NCc2cc(C)c(O)c(C)c2)nc2ccc(Cl)cc2c1=O | 101% | 87.2 | 97 | 101% | 107% | 82.2% | 94.1% | 106% | 92.5% | 116% | 105% | 58.6% | 98.8% | 111% | 98.6% | 99.2 | 91.1% | 101% | 102% | 115%
6 | C=CCc1c(O)c(C(=O)/C=C/c2ccc(Cl)cc2)c(OC)c2ccoc12 | 57.1% | 28.7 | 75.8 | 85.4% | 49.8% | 48.6% | 35.7% | 47.3% | 78% | 73.7% | 78.5% | 47.2% | 34.6% | 49.4% | 21.9% | 53.8 | 33.1% | 50.7% | 39.4% | 58.3%
7 | COP(=O)(OC)C(C)(C)CC(=O)CC(C#N)(C#N)C(C#N)C#N | 98.7% | 92.9 | 99.3 | 98.1% | 112% | 55.9% | 101% | 104% | 105% | 107% | 113% | 91.1% | 96.8% | 100% | 97.8% | 98 | 101% | 102% | 103% | 96.2%
8 | CCCCCCCCCCCCCCCCCCOc1ccccc1CC(=O)NCC[N+]1(C)CCCC1 | 55.3% | 70.5 | 67.3 | 54% | 34.8% | 22.6% | 32.8% | 50.6% | 70.2% | -6.88% (active) | 56.8% | 36.9% | 52.4% | 43.1% | 4.86% (active) | 31 | 86.5% | 82.1% | 93.2% | 65.8%
9 | c1cc2[nH]ncc2cc1-c1nc2ccc3[nH]ncc3c2c2c1CCCC2 | 12.9% | 29.4 | 23.7 | 22.7% | 13.6% | 16.9% | -28.2% (active) | 5.84% (active) | 19.7% | 3.57% (active) | 23.3% | 15.3% | 12.1% | 31.1% | -15.8% (active) | 25.1 | 19.4% | -7.82% (active) | 20.2% | 2.16% (active)
10 | O=c1oc2c(cnc3ccccc32)cc1-c1ccsc1 | 99.8% | 97.8 | 110 | 92.3% | 99.9% | 82.4% | 97.4% | 105% | 97.1% | 112% | 104% | 92.8% | 101% | 101% | 105% | 94.6 | 103% | 93.4% | 101% | 101%
11 | CCS/C(Nc1ccccc1)=C(\C#N)C(=O)N/N=C/c1ccc(Cl)cc1Cl | 41.3% | 37.7 | 70.9 | 36.7% | 8.05% (active) | 29.2% | 1.02% (active) | 38.3% | 31.8% | 28.4% | 20% | 7.35% (active) | 38.1% | 39% | 2.63% (active) | 34 | 17% | 4.25% (active) | 51.9% | 21%
12 | N#CC1=C(N)Oc2c(sc3c(F)cccc23)C1c1ccc(F)cc1 (stereo not given) | 38.9% | 36.5 | 49.3 | 35.1% | 11.6% | 44.5% | -3.69% (active) | 25.7% | 19.8% | 13% | 16.6% | 11.1% | 56.3% | 39.6% | -16.5% (active) | 54.4 | 14.6% | -14.3% (active) | 60.5% | 0.877% (active)
13 | COc1cccc(CNc2ncnc3c2ncn3C2OC(CO)C(O)C2O)c1O (stereo not given) | 7.98% (active) | 31.6 | 11.3 | 1.76% (active) | 45.7% | -32.7% (active) | 8.65% (active) | 23.9% | 7.21% (active) | 24.6% | 0.439% (active) | 6.7% (active) | -1.1% (active) | -46% (active) | -13.3% (active) | 22.8 | -24.5% (active) | -3.39% (active) | 37.6% | 18.5%
14 | N#C/C(=C\c1ccc2ccccc2c1)c1cc2ccccc2[nH]1 | 48.8% | 67.9 | 63.3 | 40.4% | 13.3% | 41.5% | 1.83% (active) | 51.1% | 41.1% | 24.9% | 59.5% | 19.4% | 45% | 41.5% | 29.3% | 54.2 | 33% | 32.9% | 63.2% | 18%
15 | O=C(CCCCCCN1CC(=O)N2[C@H](c3cc(Br)cs3)c3[nH]c4ccccc4c3C[C@H]2C1=O)NO | 50.4% | 79.9 | 38.5 | 41.8% | 35.1% | 18.2% | 20.5% | 61.1% | 76.9% | 42.6% | 29.1% | 10.2% | 18.6% | 44% | 18.7% | 66.8 | 45.8% | 43.3% | 27.7% | 37.2%
